The list is not random: actives were taken first. Their share in the collection is about 9.3%.
ELG1 repair inh = ELG1-dependent DNA repair inhibition. HEK293T ELG1-luciferase reporter, luminescence, 16 h; DNA damage induced by 5-fluorouridine. Potency, µM (series often up to 46.1 µM), usual class: inhibitors. 330,000 tested, 2.3% active; further: nearly all actives have a fitted effect of over 55% in size
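HEK293T cells expressing luciferase-tagged ELG1 (2,000/well) received 5-Fluorouridine plus compound or DMSO for 16 hr at 37 °C. Luciferase was read by ONE-Glo luminescence after 30 min at room temperature.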
FLuc counter = firefly luciferase modulation, counter-screen for miR-21 project | AID 588342 | P08659 | Potency, µM (top dose mostly 57.5 µM), actives largely listed as inhibitors | purified FLuc, Km substrates, luminescence inhibition | 360,000 tested, 6.9% active; further: nearly all actives have a fitted effect of over 55% in size
Target sequence (P08659 whole entry, looked up): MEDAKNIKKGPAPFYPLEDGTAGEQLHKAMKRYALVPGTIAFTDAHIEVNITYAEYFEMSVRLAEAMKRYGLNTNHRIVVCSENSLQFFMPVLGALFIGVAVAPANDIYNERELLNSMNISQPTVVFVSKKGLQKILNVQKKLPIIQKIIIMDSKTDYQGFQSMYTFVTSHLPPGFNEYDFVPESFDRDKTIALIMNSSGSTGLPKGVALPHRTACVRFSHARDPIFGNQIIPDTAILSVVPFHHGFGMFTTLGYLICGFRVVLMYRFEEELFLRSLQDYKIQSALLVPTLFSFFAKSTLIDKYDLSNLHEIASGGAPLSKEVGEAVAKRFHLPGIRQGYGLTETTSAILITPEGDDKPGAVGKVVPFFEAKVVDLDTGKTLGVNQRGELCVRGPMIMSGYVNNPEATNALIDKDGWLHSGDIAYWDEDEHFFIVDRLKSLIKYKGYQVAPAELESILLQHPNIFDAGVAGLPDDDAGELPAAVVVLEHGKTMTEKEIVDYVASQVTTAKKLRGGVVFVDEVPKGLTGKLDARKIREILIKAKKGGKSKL
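Purified P. pyralis luciferase (10nM final) with 10uM D-luciferin and 10uM ATP (Km levels) in 50mM Tris acetate pH 7.5, 10mM Mg acetate, 0.01% Tween-20, 0.05% BSA; qHTS 6-point titration, ~60 µM downward; luminescence read.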
SMN2 splice up = SMN2 splice variant enhancement | HEK293 SMN2-luciferase splicing reporter, luminescence, 30-36 h | Potency, µM (titrated, usually from 46.1 µM), hits mostly activators | 210,000 tested, 2.8% active; further: nearly all actives have a fitted effect of over 55% in size
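HEK293 cells carry an SMN2 minigene-luciferase reporter in which exon 7 inclusion puts luciferase in frame. Cells were seeded at 2000 cells/well, attached for 10-12 hours, then exposed to compounds for 30-36 hours at 37C before ONE-Glo luminescence.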
Rab9 promoter act = activates the Rab9 promoter; Huh7 Rab9 promoter-luciferase reporter, luminescence, 24 h; Potency, µM (series often up to 9.22 µM), usual class: activators; 320,000 tested, 2.8% active; AID 485297; further: nearly all actives have a fitted effect of over 60% in size
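Huh7 cells stably carrying Rab9 promoter–luciferase reporter, plated 1500 cells/well, compound added after 2 h and incubated 24 h at 37 °C; luciferase luminescence then read after 10 min with detection reagent.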
ELG1 genotox = genotoxicity induction in ELG1-luciferase HEK293T cells. HEK293T ELG1-luciferase reporter, luminescence, 16 h. 330,000 tested, 1.3% active. Potency, µM (series often up to 46 µM), actives largely listed as activators; further: nearly all actives have a fitted effect of over 60% in size
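DMSO vehicle served as control against compound-treated ELG1-luciferase HEK293T cells; exposure lasted 16 hr at 37 °C and 5% CO2, followed by ONE-Glo luminescence detection after 30 min.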
NPC1 prom act = activates the NPC1 promoter. Huh7 NPC1 promoter luciferase reporter, 24 h. 320,000 tested, 2.4% active. Potency, µM (highest dose often 9.22 µM), usual class: activators; further: nearly all actives have a fitted effect of over 60% in size
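Stably transfected Huh7 (NPC1 promoter→luciferase), 1500 cells/well in Opti-MEM + 10% FBS, 2 h settle, then compound 24 h at 37 °C. Luminescence after 10 min with Amplite reagent.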
Numbers stand for hits; . = inactive; ? = inconclusive; / = no result shown; [ ] = another dose, or the depositor's remark. The call rests on the fitted dose curve; in most records, active means well fitted curve in the direction sought with a large enough effect; inconclusive means small, poorly fitted or top-dose-only effect, or another doubt; inactive means no such curve, though single readings can be large; an effect the other way counts as inactive or inconclusive.

SMILES	ELG1 repair inh	FLuc counter	SMN2 splice up	Rab9 promoter act	ELG1 genotox	NPC1 prom act
Cc1ccc(Cl)cc1NC(=O)CN1C(=O)CCc2ccccc21	/	.	/	/	/	/
Cc1ccc(/C=C/c2nc3ccccc3s2)s1	?	0.301µM	.	?	0.517µM	.
C=CCn1c(C)cc(C(=O)CSc2nnc(NC(C)C)s2)c1C	.	?	.	.	.	.
C/C(=N\NC(=O)c1ccc(Cn2cc(Br)cn2)o1)c1ccc(NC(=O)c2ccoc2C)cc1	?	.	/	.	.	.
O=C(OCC(=O)c1ccccc1Cl)c1cnccn1	.	?	.	.	.	.
COc1ccc(NC(=O)c2cc([N+](=O)[O-])ccc2NC(=O)CNCc2ccccn2)c(OC)c1	.	.	/	.	.	.
COc1ccc(C)c2sc(N(Cc3cccnc3)C(=O)COc3ccccc3)nc12	/	.	/	/	/	/
C=CC[C@H](CC(=O)N(CCO)Cc1ccccc1)C(=O)N[C@H](COC(=O)[C@@H](CC=C)Cc1ccc(F)cc1)Cc1c[nH]c2ccccc12	23.1µM	/	/	/	.	/
COc1ccc(CC(=O)N(Cc2ccccc2)c2ccccc2)cc1S(=O)(=O)N1CCOCC1	16µM	.	/	.	.	.
S=C(Nc1ccc(Cl)cc1)Nc1ccc2c(c1)OCCO2	?	11µM	/	?	.	?
COc1ccc(C(=O)NCCc2nnc3ccc(SCC(=O)N4CCOCC4)nn23)cc1	.	.	/	.	.	.
Cc1ccc(CNC(=O)c2c(Nc3c(C)cccc3C)sc(C(=O)c3ccccc3)c2N)cc1	/	.	/	/	/	/
CC(C)c1onc(C(=O)Nc2ccc3c(c2)OCO3)c1[N+](=O)[O-]	.	27µM	/	.	?	.
O=C(Nc1cccc(O)c1)c1cc(-c2ccc3c(c2)OCO3)on1	?	0.15µM	/	?	?	?
CCC(C)NC(=O)C1CCN(S(=O)(=O)c2ccc3c(c2)CCCN3C(C)=O)CC1 (configuration not stated)	/	.	/	/	/	/
Cc1ccc(S(=O)(=O)NCC(Nc2cccc(Cl)c2)c2ccccc2)cc1 (configuration not stated)	/	.	.	/	/	/
NC(=O)c1cccc(-c2noc(-c3ccccc3F)n2)c1	?	2.69µM	/	0.794µM	?	0.891µM
CCOc1cc(/C=C2\CN(C)C/C(=C\c3ccc(O)c(OCC)c3)C2=O)ccc1O	23µM	.	/	.	.	.
COCCCn1c(SCc2ccccc2)nc2cc(OC)c(OC)cc2c1=N	16.4µM	.	.	.	.	.
Cc1ccc(-c2cc(C(=O)N3CCN(c4ncccn4)CC3)c3cc(Br)ccc3n2)o1	?	4.8µM	.	.	.	.
COc1ccc(CCNC(=O)[C@H](CC(C)C)NC(=O)N2CCn3c2nc2ccccc23)cc1OC	.	.	/	.	.	.
O=C(OC1CCOC1=O)c1ccc(CO)cc1 (configuration not stated)	.	.	/	.	.	.
COc1cccc(/C=N/NC(=O)c2ccc([N+](=O)[O-])cc2Cl)c1O	.	19µM	.	.	.	.
COc1ccc(OC)c(Nc2ccc(Nc3cc(OC)ccc3OC)nn2)c1	?	.	.	.	.	.
CCOc1ccc(C(=O)Nc2cccc(C)n2)cc1	?	2.4µM	5µM	1µM	?	2µM
SMILES	ELG1 repair inh	FLuc counter	SMN2 splice up	Rab9 promoter act	ELG1 genotox	NPC1 prom act
O=C(O)c1cccc(N2C(=O)C3CC=CCC3C2=O)c1 (configuration not stated)	.	.	.	.	.	.
O=C(O)c1ccc(N/N=C/c2ccc(OC(=O)c3cccc(Cl)c3)cc2)cc1	?	19µM	/	?	.	?
COc1ccccc1-n1nnnc1SCC(=O)N(CC(C)C)C1CCS(=O)(=O)C1 (configuration not stated)	?	.	/	.	.	.
O=C(O)C(C(=O)/C=C/c1ccco1)=C1SCCS1	.	?	.	.	.	.
Cc1csc(NC(=O)c2ccc(N3CCCC3=O)cc2)n1	?	1.9µM	0.56µM	0.32µM	0.65µM	?
CC(C)(C)c1ccc(OCc2ccc(C(=O)NN)o2)cc1	?	15µM	/	0.79µM	?	0.4µM
CCCN1CCN(C(=O)c2noc3c2COc2ccc(C)cc2-3)CC1	?	.	/	.	.	.
C/C(=N\N1CCN(C2c3ccccc3-c3ccccc32)CC1)c1cccnc1	.	.	.	.	.	.
Cc1cc(C)c2oc(-c3ccc(Cl)c(NC(=O)c4cccs4)c3)nc2c1	/	4.3µM	.	/	/	/
Clc1ccccc1CN1CCN(/N=C/C=C\c2ccco2)CC1	?	17µM	.	?	.	.
CCC(=O)c1ccc(Oc2nc3c(c(=O)n(C)c(=O)n3C)n2CC)cc1	15µM	.	/	.	.	.
Cc1ccc(CSc2nnc(-c3ccncc3)n2C)cc1	.	.	.	.	?	.
COc1ccccc1N/C=C(\C#N)c1nc2ccccc2[nH]1	?	3.38µM	/	.	.	.
O=C(Nc1ccccc1Cl)Nc1ccnn1C1CCN(C(=O)CCN2CCCO2)CC1	.	.	/	.	.	.
Cc1cccc(C(=O)Nc2cccnc2Cl)c1	?	?	/	.	.	.
FC(F)Oc1ccccc1/C=N/n1cnc2ccccc21	?	24µM	?	.	.	.
CC1=CC2=NC(=O)/C(=C/c3cccn3Cc3ccccc3)C(=N)N2O1	.	.	/	.	.	.
O=C(CSc1nnc(SCc2cccc3ccccc23)s1)N/N=C/c1c[nH]c2ccccc12	?	?	.	.	.	.
Cc1ccc2c(c1)cc(CN(Cc1ccco1)C(=O)COc1ccccc1)c1nnnn12	20.6µM	.	.	.	.	.
Fc1ccc(Nc2nc(NCc3ccco3)c3ccccc3n2)cc1	23µM	?	/	.	.	.
O=C(O)c1ccc(N/N=C/c2cc3cc4c(cc3nc2Cl)OCCO4)cc1	?	0.0239µM	/	0.1µM	1.16µM	0.282µM
Nc1cc(Cl)ccc1N1CCCCCC1	.	.	.	.	.	.
Cc1[nH]n(-c2ccc([N+](=O)[O-])cc2)c(=O)c1C=NCC1CCCO1 (configuration not stated)	?	?	.	?	?	.
O=C(Nc1ccc2nc(-c3ccco3)c(-c3ccco3)nc2c1)N1CCCCCC1	?	21µM	.	.	.	.
Cc1cccc(Nc2nnc(SCC3CCCCO3)s2)c1 (configuration not stated)	?	5.36µM	20µM	2.82µM	.	3.98µM
COc1ccc(/C=C\C(=O)c2c(O)ccc3c(C)cc(=O)oc23)cc1	.	.	.	.	.	.
